# Assay results from ChEMBL document CHEMBL1961873, “Compounds: GSK PKIS; Assays: Nanosyn kinase panel” (2012).
# Experiments:
# [1] = biological target: T1, Serine/threonine-protein kinase Nek9 (Homo sapiens) (UniProt Q8TD19); conditions: at 1 µM;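 note: each value is a mean percent inhibition of NEK9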
# T1 sequence (whole entry): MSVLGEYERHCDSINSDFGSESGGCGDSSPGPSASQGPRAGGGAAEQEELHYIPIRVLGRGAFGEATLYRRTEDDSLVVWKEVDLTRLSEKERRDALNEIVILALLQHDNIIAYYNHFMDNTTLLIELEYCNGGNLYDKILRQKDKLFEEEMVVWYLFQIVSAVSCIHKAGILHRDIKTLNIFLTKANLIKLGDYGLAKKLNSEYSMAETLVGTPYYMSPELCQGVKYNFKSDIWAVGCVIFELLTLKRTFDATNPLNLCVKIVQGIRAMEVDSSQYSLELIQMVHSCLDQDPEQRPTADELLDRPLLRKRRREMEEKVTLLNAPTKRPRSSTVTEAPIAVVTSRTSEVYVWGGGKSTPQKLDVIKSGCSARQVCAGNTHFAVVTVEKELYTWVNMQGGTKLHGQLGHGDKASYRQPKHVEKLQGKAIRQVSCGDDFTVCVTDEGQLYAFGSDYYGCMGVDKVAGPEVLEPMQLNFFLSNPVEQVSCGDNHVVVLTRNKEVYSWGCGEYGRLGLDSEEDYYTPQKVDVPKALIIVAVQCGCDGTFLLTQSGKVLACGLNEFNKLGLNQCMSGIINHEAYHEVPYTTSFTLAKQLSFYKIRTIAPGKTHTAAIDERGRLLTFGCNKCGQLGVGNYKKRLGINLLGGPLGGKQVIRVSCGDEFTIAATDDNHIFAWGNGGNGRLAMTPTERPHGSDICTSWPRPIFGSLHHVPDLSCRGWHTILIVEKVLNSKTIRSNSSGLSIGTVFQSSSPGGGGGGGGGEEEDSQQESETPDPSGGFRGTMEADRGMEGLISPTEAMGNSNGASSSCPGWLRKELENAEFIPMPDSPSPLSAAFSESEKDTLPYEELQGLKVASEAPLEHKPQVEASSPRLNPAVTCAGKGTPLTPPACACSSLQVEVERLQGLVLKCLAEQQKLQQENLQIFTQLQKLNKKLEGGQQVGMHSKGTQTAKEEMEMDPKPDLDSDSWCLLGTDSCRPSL
# [2] = biological target: Serine/threonine-protein kinase PLK1 (Homo sapiens) (UniProt P53350); conditions: at 0.1 µM
# [3] = biological target: Serine/threonine-protein kinase PLK1 (Homo sapiens) (UniProt P53350); conditions: at 1 µM
# [4] = biological target: T2, Dual specificity protein kinase TTK (Homo sapiens) (UniProt P33981); conditions: at 0.1 µM
# T2 sequence (whole entry): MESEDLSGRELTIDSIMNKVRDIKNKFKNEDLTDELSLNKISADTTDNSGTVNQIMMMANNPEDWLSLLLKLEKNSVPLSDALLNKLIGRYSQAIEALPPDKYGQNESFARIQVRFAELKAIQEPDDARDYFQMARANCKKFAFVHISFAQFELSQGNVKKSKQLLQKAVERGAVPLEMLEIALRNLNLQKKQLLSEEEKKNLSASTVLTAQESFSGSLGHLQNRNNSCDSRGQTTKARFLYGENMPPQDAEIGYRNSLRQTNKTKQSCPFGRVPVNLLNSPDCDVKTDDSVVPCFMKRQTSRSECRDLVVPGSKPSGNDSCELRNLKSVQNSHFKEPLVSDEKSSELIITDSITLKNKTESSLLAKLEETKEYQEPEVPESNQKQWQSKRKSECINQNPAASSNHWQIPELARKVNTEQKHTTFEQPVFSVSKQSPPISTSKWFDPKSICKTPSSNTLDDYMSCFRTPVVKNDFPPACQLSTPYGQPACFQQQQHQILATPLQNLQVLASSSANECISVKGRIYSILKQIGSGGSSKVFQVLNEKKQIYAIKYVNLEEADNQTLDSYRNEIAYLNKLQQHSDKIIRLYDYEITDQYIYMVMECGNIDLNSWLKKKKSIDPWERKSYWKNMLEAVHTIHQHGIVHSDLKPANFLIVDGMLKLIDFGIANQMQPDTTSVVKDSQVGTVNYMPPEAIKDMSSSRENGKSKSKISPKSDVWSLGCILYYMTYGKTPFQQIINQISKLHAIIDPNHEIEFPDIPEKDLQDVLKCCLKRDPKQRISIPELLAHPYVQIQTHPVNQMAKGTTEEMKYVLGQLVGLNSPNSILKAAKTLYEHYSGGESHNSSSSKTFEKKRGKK
# [5] = system: T3, Receptor-type tyrosine-protein kinase FLT3 (Homo sapiens), P36888 [D835Y]; conditions: at 1 µM
# T3 sequence (whole entry): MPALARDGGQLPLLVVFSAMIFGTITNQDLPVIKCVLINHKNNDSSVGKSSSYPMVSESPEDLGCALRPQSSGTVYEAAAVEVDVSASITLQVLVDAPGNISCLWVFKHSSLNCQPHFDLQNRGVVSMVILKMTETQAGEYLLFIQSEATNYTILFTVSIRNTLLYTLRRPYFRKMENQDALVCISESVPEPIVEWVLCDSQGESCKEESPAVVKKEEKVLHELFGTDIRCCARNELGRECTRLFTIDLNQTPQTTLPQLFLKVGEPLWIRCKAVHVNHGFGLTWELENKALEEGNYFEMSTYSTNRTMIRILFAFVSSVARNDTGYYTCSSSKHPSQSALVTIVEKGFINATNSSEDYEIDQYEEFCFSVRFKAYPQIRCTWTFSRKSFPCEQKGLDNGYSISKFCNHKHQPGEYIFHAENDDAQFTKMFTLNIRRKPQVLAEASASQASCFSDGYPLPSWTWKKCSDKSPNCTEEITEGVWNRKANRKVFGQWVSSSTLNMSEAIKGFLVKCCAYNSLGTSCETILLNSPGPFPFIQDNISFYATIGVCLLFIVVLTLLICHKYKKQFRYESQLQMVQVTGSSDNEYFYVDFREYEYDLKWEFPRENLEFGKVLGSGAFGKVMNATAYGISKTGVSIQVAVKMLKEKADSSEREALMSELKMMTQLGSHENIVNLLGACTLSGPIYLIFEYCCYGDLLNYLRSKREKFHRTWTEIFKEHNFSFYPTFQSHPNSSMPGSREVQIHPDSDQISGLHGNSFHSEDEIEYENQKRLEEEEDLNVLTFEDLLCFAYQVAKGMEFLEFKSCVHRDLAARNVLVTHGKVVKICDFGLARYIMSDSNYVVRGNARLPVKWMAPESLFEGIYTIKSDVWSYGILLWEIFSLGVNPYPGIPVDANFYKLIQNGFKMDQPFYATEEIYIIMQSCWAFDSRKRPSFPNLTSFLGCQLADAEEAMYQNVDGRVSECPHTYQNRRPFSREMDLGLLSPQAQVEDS
# [6] = biological target: Vascular endothelial growth factor receptor 3 (Homo sapiens) (UniProt P35916); conditions: at 0.1 µM
# Chain of Vascular endothelial growth factor receptor 3 (Homo sapiens) (P35916 whole entry): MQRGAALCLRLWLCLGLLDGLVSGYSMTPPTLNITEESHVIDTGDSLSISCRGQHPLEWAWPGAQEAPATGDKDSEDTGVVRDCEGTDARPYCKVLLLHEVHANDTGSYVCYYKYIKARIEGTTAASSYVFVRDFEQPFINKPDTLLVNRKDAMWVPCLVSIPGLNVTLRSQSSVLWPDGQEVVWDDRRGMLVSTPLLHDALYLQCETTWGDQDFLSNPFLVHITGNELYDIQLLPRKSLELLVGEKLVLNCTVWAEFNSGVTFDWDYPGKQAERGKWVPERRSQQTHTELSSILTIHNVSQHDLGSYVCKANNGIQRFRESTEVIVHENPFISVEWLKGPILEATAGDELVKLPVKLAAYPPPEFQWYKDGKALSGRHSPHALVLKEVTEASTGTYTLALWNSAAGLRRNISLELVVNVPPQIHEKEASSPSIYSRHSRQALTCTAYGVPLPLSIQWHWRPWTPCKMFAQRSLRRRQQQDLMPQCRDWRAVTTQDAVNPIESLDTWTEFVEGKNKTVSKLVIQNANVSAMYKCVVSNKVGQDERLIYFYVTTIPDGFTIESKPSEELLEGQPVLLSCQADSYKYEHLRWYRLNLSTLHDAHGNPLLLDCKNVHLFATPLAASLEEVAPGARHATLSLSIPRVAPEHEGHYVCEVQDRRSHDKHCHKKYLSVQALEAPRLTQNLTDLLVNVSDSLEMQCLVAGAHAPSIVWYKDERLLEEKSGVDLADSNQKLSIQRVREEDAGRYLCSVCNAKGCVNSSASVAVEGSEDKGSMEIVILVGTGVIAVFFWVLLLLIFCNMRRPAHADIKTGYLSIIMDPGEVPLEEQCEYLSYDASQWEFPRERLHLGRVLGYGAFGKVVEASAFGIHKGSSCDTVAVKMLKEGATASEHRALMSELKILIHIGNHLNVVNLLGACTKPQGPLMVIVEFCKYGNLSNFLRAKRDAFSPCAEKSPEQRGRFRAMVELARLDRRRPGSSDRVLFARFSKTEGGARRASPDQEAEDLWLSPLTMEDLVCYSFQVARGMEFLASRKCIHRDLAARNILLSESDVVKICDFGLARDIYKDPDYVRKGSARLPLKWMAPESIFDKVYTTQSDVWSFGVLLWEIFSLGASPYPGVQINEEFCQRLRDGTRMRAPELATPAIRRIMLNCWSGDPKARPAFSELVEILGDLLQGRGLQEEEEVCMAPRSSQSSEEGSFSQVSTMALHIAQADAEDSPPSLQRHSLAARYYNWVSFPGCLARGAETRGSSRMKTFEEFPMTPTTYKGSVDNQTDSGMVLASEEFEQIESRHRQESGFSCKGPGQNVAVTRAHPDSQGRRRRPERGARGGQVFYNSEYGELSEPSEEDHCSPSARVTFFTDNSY
# [7] = biological target: Vascular endothelial growth factor receptor 3 (Homo sapiens) (UniProt P35916); conditions: at 1 µM
# [8] = biological target: Macrophage colony-stimulating factor 1 receptor (Homo sapiens) (UniProt P07333); conditions: at 0.1 µM
# Chain of Macrophage colony-stimulating factor 1 receptor (Homo sapiens) (P07333 whole entry): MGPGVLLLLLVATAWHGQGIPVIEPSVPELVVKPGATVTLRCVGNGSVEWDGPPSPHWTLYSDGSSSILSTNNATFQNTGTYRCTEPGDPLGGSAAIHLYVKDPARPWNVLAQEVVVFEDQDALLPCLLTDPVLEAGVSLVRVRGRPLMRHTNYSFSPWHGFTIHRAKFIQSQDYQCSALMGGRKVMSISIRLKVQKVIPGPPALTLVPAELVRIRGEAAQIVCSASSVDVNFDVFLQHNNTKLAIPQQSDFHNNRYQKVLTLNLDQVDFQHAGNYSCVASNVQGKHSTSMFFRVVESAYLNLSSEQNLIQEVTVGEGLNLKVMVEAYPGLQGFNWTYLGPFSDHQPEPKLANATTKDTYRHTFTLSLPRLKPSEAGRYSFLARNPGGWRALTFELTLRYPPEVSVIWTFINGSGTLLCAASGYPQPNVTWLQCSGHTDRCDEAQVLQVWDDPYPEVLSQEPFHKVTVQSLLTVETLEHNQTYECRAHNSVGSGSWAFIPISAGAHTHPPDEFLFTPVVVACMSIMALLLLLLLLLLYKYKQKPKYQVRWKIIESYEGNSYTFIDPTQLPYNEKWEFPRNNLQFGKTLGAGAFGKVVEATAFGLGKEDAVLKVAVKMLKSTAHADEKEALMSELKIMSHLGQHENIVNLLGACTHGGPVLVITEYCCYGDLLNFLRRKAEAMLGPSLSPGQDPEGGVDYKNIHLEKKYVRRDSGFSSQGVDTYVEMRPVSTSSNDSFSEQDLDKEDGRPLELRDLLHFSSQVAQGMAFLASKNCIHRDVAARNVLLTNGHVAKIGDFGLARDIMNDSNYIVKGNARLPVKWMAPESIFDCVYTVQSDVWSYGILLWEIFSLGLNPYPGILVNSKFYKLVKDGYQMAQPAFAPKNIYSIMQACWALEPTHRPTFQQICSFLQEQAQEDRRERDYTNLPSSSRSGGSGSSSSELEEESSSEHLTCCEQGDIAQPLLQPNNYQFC
# [9] = biological target: Macrophage colony-stimulating factor 1 receptor (Homo sapiens) (UniProt P07333); conditions: at 1 µM
# [10] = biological target: Tyrosine-protein kinase Fyn (Homo sapiens) (UniProt P06241); conditions: at 0.1 µM
# Chain of Tyrosine-protein kinase Fyn (Homo sapiens) (P06241 2-537 limits assumed): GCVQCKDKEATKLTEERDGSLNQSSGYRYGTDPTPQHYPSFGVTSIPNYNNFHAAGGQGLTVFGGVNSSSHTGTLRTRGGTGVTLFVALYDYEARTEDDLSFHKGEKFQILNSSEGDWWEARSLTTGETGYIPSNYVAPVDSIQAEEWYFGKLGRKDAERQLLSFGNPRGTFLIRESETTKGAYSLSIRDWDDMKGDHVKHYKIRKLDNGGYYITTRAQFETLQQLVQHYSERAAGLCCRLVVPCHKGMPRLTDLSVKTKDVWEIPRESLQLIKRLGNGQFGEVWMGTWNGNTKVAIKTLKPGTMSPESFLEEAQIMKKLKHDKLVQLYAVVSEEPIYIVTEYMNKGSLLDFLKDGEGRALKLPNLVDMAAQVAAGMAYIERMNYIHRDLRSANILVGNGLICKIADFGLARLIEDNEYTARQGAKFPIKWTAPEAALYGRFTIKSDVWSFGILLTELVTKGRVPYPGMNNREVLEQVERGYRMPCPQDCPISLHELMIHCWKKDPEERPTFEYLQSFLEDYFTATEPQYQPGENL
# [11] = biological target: Tyrosine-protein kinase Fyn (Homo sapiens) (UniProt P06241); conditions: at 1 µM
# [12] = biological target: Tyrosine-protein kinase HCK (Homo sapiens) (UniProt P08631); conditions: at 0.1 µM
# Chain of Tyrosine-protein kinase HCK (Homo sapiens) (P08631 2-526 limits assumed): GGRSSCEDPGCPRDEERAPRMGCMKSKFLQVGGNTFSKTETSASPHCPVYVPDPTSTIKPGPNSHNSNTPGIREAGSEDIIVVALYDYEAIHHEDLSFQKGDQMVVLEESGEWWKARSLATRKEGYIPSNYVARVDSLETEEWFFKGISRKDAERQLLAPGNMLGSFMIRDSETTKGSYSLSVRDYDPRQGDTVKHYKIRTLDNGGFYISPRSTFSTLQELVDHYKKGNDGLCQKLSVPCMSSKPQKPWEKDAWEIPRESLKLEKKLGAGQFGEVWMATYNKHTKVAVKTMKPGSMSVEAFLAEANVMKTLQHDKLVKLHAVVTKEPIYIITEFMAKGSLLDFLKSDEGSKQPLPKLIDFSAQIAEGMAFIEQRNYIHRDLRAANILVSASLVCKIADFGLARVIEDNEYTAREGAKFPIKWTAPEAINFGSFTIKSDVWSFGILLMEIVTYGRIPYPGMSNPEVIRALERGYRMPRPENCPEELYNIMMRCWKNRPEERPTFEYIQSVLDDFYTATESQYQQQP
# [13] = biological target: Tyrosine-protein kinase HCK (Homo sapiens) (UniProt P08631); conditions: at 1 µM
# [14] = biological target: Insulin-like growth factor 1 receptor (Homo sapiens) (UniProt P08069); conditions: at 0.1 µM
# [15] = biological target: Insulin-like growth factor 1 receptor (Homo sapiens) (UniProt P08069); conditions: at 1 µM
# [16] = biological target: Insulin receptor (Homo sapiens) (UniProt P06213); conditions: at 0.1 µM
# [17] = biological target: Insulin receptor (Homo sapiens) (UniProt P06213); conditions: at 1 µM
# [18] = biological target: Insulin receptor-related protein (Homo sapiens) (UniProt P14616); conditions: at 0.1 µM
# Chain of Insulin receptor-related protein (Homo sapiens) (P14616 27-742 limits assumed): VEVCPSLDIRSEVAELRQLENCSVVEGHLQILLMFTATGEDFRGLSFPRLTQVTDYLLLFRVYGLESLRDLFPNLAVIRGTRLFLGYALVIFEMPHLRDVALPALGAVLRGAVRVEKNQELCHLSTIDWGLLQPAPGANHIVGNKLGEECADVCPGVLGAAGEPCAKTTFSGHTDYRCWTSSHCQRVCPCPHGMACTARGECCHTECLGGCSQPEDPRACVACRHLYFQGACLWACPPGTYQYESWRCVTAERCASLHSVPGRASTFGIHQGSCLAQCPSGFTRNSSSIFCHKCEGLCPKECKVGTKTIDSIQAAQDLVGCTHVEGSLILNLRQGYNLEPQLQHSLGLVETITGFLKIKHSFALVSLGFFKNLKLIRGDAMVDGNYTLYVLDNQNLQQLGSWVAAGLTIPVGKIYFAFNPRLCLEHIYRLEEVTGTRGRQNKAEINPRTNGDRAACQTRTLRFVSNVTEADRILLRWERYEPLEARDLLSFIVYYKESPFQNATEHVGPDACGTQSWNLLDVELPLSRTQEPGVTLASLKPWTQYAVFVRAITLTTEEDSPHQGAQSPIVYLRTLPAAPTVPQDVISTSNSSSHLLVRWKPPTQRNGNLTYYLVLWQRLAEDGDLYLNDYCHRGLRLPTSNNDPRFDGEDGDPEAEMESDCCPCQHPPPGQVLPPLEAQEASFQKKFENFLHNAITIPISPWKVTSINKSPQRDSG
# Chain of Insulin receptor-related protein (Homo sapiens) (P14616 747-1297 limits assumed): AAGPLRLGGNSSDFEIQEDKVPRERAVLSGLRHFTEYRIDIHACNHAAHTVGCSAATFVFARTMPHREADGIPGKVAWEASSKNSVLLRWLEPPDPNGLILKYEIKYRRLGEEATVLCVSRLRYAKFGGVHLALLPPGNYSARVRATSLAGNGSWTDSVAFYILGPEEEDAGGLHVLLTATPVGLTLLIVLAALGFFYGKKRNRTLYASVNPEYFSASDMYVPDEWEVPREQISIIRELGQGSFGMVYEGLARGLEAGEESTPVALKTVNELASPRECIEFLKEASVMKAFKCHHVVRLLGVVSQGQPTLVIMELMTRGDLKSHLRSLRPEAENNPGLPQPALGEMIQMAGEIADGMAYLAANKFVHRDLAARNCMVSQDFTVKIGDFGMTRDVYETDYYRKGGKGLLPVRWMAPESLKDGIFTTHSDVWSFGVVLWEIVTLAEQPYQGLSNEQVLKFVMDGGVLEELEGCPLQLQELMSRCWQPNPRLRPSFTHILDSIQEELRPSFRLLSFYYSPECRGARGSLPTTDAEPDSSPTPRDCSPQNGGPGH
# [19] = biological target: Insulin receptor-related protein (Homo sapiens) (UniProt P14616); conditions: at 1 µM
# [20] = biological target: T4, Tyrosine-protein kinase ITK/TSK (Homo sapiens) (UniProt Q08881); conditions: at 0.1 µM;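 note: mean percent inhibition of ITK from the GSK PKIS screen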
# T4 sequence (whole entry): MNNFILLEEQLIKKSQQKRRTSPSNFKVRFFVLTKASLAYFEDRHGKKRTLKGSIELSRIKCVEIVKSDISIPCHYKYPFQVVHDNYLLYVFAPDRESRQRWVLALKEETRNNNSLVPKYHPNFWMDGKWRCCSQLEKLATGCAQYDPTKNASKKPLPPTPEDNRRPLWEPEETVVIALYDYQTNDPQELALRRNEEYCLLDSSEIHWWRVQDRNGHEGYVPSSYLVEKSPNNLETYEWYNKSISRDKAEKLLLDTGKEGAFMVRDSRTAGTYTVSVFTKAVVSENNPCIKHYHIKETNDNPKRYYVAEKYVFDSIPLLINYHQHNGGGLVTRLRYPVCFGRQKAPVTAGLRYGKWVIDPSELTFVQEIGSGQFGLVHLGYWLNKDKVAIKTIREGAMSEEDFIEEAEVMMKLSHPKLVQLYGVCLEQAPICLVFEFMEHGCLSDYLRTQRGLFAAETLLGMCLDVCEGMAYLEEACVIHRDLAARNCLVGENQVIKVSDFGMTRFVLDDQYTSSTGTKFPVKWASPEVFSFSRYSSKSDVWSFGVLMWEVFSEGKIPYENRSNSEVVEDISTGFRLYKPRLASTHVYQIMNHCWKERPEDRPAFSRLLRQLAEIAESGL
compound,measurement,setting,value
CCn1c(-c2nonc2N)nc2c(C#CC(C)(C)O)nc(O[C@@H](CN)c3ccccc3)cc21,inhibition,[1],-1.03%
same,inhibition,[2],0.95%
same,inhibition,[3],0.24%
same,inhibition,[4],3.8%
same,inhibition,[5],2.22%
same,inhibition,[6],58.4%
same,inhibition,[7],93.8%
same,inhibition,[8],0.67%
same,inhibition,[9],1.9%
same,inhibition,[10],3.24%
same,inhibition,[11],25%
same,inhibition,[12],0.41%
same,inhibition,[13],14.1%
same,inhibition,[14],-2.18%
same,inhibition,[15],-0.35%
same,inhibition,[16],1.17%
same,inhibition,[17],1.91%
same,inhibition,[18],-1.87%
same,inhibition,[19],-2.16%
same,inhibition,[20],0.11%
COc1cccc(COc2cc(-n3cnc4ccccc43)sc2C(N)=O)c1,inhibition,[1],8.39%
same,inhibition,[2],66.5%
same,inhibition,[3],92.2%
same,inhibition,[4],3.72%
same,inhibition,[5],-4.13%
same,inhibition,[6],-2.19%
same,inhibition,[7],4.75%
same,inhibition,[8],-8.31%
same,inhibition,[9],-1.4%
same,inhibition,[10],0%
same,inhibition,[11],2.15%
same,inhibition,[12],-1.32%
same,inhibition,[13],-0.98%
same,inhibition,[14],-3.85%
same,inhibition,[15],-1.64%
same,inhibition,[16],-3.2%
same,inhibition,[17],0.19%
same,inhibition,[18],-0.6%
same,inhibition,[19],-1.17%
same,inhibition,[20],-2.19%
COc1cc2c(cc1Nc1nc(Nc3ccsc3C(N)=O)c3cc[nH]c3n1)N(C(=O)CN(C)C)CCC2,inhibition,[1],-3.87%
same,inhibition,[2],86.3%
same,inhibition,[3],97.1%
same,inhibition,[4],9.22%
same,inhibition,[5],5.44%
same,inhibition,[8],55%
same,inhibition,[9],82.8%
same,inhibition,[10],2.02%
same,inhibition,[11],6.09%
same,inhibition,[12],14%
same,inhibition,[13],16.6%
same,inhibition,[14],99.3%
same,inhibition,[15],101%
same,inhibition,[16],102%
same,inhibition,[17],99.9%
same,inhibition,[18],95.7%
same,inhibition,[19],97.3%
same,inhibition,[20],-1.24%
COc1cc(C=NNc2ncnc3c2cnn3Cc2ccccc2)ccc1O,inhibition,[1],-0.84%
same,inhibition,[2],-3.5%
same,inhibition,[3],-2.85%
same,inhibition,[4],-6.4%
same,inhibition,[5],2.91%
same,inhibition,[6],0.12%
same,inhibition,[7],0.41%
same,inhibition,[8],14.5%
same,inhibition,[9],58.7%
same,inhibition,[10],6.12%
same,inhibition,[11],4.87%
same,inhibition,[12],3.29%
same,inhibition,[13],33.7%
same,inhibition,[14],-3.54%
same,inhibition,[15],-1.6%
same,inhibition,[16],-3.1%
same,inhibition,[18],-3.04%
same,inhibition,[19],-4.41%
same,inhibition,[20],-1.61%
